From PubChem
Most compounds without a hit are left out; they make up all but 2.4% or so of the library.
M1 PAM parental = counter-screen for M1 PAMs: effect in parental CHO-K1 cells. ATP EC20, Fluo-8 calcium fluorescence; 0% at ATP EC20, 100% at ATP max. activation, % at 3 µM. 360,000 tested, 0.02% active;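 active = activation above the run cutoff, the mean activation of all test compounds plus 3 SD, cut at about 40% in these data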;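 also: peak over basal fluorescence ratio in a 140 s read after ATP addition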
M1 ag = agonists of human M1 muscarinic receptor | CHO-K1 hM1, Fluo-8 calcium fluorescence, agonist mode; 0% DMSO, 100% acetylcholine EC100 | activation, % at 3 µM | 360,000 tested, 0.33% active;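 active = activation above the run's mean compound activation plus 3 SD, cut at about 16% in these data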;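 also: peak over basal fluorescence ratio within a 140 s kinetic read after compound addition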
Target sequence (P11229 whole entry, looked up): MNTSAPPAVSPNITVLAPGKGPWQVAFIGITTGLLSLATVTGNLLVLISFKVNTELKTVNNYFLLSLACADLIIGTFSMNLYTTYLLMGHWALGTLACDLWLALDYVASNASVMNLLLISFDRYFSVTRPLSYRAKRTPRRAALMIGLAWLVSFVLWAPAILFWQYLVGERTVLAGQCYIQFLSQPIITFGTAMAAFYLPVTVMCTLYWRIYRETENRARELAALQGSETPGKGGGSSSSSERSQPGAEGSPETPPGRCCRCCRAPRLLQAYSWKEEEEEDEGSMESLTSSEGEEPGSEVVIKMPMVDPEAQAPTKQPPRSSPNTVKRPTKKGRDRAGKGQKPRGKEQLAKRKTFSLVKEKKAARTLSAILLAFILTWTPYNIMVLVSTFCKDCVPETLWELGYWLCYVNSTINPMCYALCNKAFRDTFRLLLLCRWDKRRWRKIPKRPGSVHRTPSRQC
CHRM1 antagonist = antagonists of human M1 muscarinic receptor; inhibition, % at 3 µM; CHO-K1 hM1, Fluo-8 calcium fluorescence, ACh EC80 antagonist; P11229; AID 588852; 360,000 tested, 1.3% active;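 active = percent inhibition above its own plate's cutoff, namely the mean of that plate's compound wells plus 3 SD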;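 also: peak over basal fluorescence ratio during 140 s after agonist addition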
CHRM1 PAM = human CHRM1 positive allosteric modulation; 360,000 tested, 0.088% active; CHO-K1 hM1, Fluo-8 calcium fluorescence, ACh EC20; 0% = ACh EC20, 100% = maximal ACh; activation, % at 3 µM; in the data active = activation above about 19%, passing the limit was not always enough
CHO-K1 Ca ag = nonselective activator or artifact in parental CHO-K1 cells; 360,000 tested, 0.48% active; activation, % at 3 µM; AID 602248; Fluo-8 calcium fluorescence; scaled to maximal ATP response, vehicle zero; in the data active = activation above about 15%;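 also: untransfected CHO-K1 host cells lacking M1 receptor as counterscreen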
CHO-K1 Ca antag = counter-screen for M1 antagonists: effect in parental CHO-K1 cells. AID 602250. ATP-induced calcium, Fluo-8 fluorescence. 360,000 tested, 0.6% active. inhibition, % at 3 µM;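 active = inhibition above a per-plate cutoff, the plate's mean sample inhibition plus 3 SD, cut at about 24% in these data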
Numbers stand for hits.

How did CC(C)CCN1CCN(Cc2cc3ccccc3[nH]2)CC1CCO (configuration not stated) do in these assays?
M1 PAM parental: inactive; M1 ag: inactive; CHRM1 antagonist: inactive; CHRM1 PAM: inactive; CHO-K1 Ca ag: 16; CHO-K1 Ca antag: inactive

What do the screens show for `N#CC(c1nc2ccccc2nc1N1CCCC1)S(=O)(=O)c1ccccc1` (configuration not stated)?
M1 PAM parental: inactive; M1 ag: inactive; CHRM1 antagonist: inactive; CHRM1 PAM: inactive; CHO-K1 Ca ag: inactive; CHO-K1 Ca antag: inactive

Results for CCC(C(=O)c1ccc2ncccc2c1)c1ccccc1 (configuration not stated) ?
M1 PAM parental: inactive; M1 ag: inactive; CHRM1 antagonist: 35; CHRM1 PAM: inactive; CHO-K1 Ca ag: inactive; CHO-K1 Ca antag: inactive

How did Cc1nc2c(OCc3ccc(F)cc3)cccn2c1N(C)C(=O)CCC1CCCC1 do in these assays?
M1 PAM parental: inactive; M1 ag: inactive; CHRM1 antagonist: 42.9; CHRM1 PAM: inactive; CHO-K1 Ca ag: inactive; CHO-K1 Ca antag: inactive

Results for Nc1ccc2nc(CCc3ccccc3)[nH]c2c1 ?
M1 PAM parental: inactive; M1 ag: inactive; CHRM1 antagonist: inactive; CHRM1 PAM: inactive; CHO-K1 Ca ag: inactive; CHO-K1 Ca antag: inactive

How did Cc1ccc(NS(=O)(=O)c2ccc(Cl)c(C(=O)Nc3ccccc3-c3nc4ccccc4[nH]3)c2)cc1C do in these assays?
M1 PAM parental: inactive; M1 ag: inactive; CHRM1 antagonist: inactive; CHRM1 PAM: inactive; CHO-K1 Ca ag: inactive; CHO-K1 Ca antag: inactive

What do the screens show for `CC1(C)N=C(N)N=C(N)N1c1cc(Cl)ccc1Cl`?
M1 PAM parental: inactive; M1 ag: inactive; CHRM1 antagonist: inactive; CHRM1 PAM: inactive; CHO-K1 Ca ag: inactive; CHO-K1 Ca antag: inactive

What do the screens show for `O=C(/C=C/c1cccs1)NC1CCCC1`?
M1 PAM parental: inactive; M1 ag: inactive; CHRM1 antagonist: inactive; CHRM1 PAM: inactive; CHO-K1 Ca ag: inactive; CHO-K1 Ca antag: inactive

How did CCN(c1ccccc1)S(=O)(=O)c1ccc(NC(=S)NC(=O)c2cccs2)cc1 do in these assays?
M1 PAM parental: inactive; M1 ag: inactive; CHRM1 antagonist: inactive; CHRM1 PAM: inactive; CHO-K1 Ca ag: inactive; CHO-K1 Ca antag: inactive

Results for CC(Sc1nncs1)C(=O)Nc1ccc2c(c1)OCCO2 (configuration not stated) ?
M1 PAM parental: inactive; M1 ag: inactive; CHRM1 antagonist: inactive; CHRM1 PAM: inactive; CHO-K1 Ca ag: inactive; CHO-K1 Ca antag: 24.9

What do the screens show for `C=CCn1c(C(C)NC(=O)c2cccs2)n[nH]c1=S` (configuration not stated)?
M1 PAM parental: inactive; M1 ag: inactive; CHRM1 antagonist: inactive; CHRM1 PAM: inactive; CHO-K1 Ca ag: inactive; CHO-K1 Ca antag: inactive

Results for CC(C)c1ccccc1OCCCN1CCCC1 ?
M1 PAM parental: inactive; M1 ag: inactive; CHRM1 antagonist: 42; CHRM1 PAM: inactive; CHO-K1 Ca ag: inactive; CHO-K1 Ca antag: inactive

Results for O=C(Nc1ccccc1C(=O)Nc1nnc(C(F)(F)F)s1)c1ccccc1 ?
M1 PAM parental: inactive; M1 ag: inactive; CHRM1 antagonist: inactive; CHRM1 PAM: inactive; CHO-K1 Ca ag: inactive; CHO-K1 Ca antag: 26.3

How did Cc1cc(C)c(C#N)c(SCC(O)COc2ccc(Br)cc2)n1 (configuration not stated) do in these assays?
M1 PAM parental: inactive; M1 ag: inactive; CHRM1 antagonist: 61; CHRM1 PAM: inactive; CHO-K1 Ca ag: inactive; CHO-K1 Ca antag: inactive

What do the screens show for `CC(C)[C@@H]1Cc2[nH]n(C)c(=O)c2[C@H](c2ccc(Cl)cc2)O1`?
M1 PAM parental: inactive; CHO-K1 Ca ag: inactive; CHO-K1 Ca antag: inactive

Results for COc1c(C)cc(C(=O)C2CCCN(Cc3cnc(N4CCOCC4)s3)C2)cc1C (configuration not stated) ?
M1 PAM parental: inactive; M1 ag: inactive; CHRM1 antagonist: inactive; CHRM1 PAM: inactive; CHO-K1 Ca ag: inactive; CHO-K1 Ca antag: inactive

What do the screens show for `COc1ncnc2c1ncn2CCCN1CCN(Cc2ccc(C)cc2)CC1`?
M1 PAM parental: inactive; M1 ag: inactive; CHRM1 antagonist: 28.1; CHRM1 PAM: inactive; CHO-K1 Ca ag: inactive; CHO-K1 Ca antag: inactive

Results for CC1CN(C)C(C)C/C1=N/Oc1ccccc1[N+](=O)[O-] (configuration not stated) ?
M1 PAM parental: inactive; M1 ag: inactive; CHRM1 antagonist: 42; CHRM1 PAM: inactive; CHO-K1 Ca ag: inactive; CHO-K1 Ca antag: inactive

Results for CCOC(=O)C1CCCN(C(=O)/C=C/c2ccc(Cl)cc2)C1 (configuration not stated) ?
M1 PAM parental: inactive; M1 ag: inactive; CHRM1 antagonist: inactive; CHRM1 PAM: inactive; CHO-K1 Ca ag: inactive; CHO-K1 Ca antag: inactive

Results for COc1ccc(-c2n[nH]c(=S)n2-c2ccc3c(c2)OCCO3)cc1 ?
M1 PAM parental: inactive; M1 ag: inactive; CHRM1 antagonist: inactive; CHRM1 PAM: inactive; CHO-K1 Ca ag: inactive; CHO-K1 Ca antag: inactive

Results for Cc1cccc(OC(C)C(=O)OCC(=O)Nc2sccc2C(N)=O)c1 (configuration not stated) ?
M1 PAM parental: inactive; M1 ag: inactive; CHRM1 antagonist: inactive; CHRM1 PAM: inactive; CHO-K1 Ca ag: 16; CHO-K1 Ca antag: inactive

How did CC(C)(C)c1ccc(OCCNC(=O)Cc2ccc(F)cc2)cc1 do in these assays?
M1 PAM parental: inactive; M1 ag: inactive; CHRM1 antagonist: inactive; CHRM1 PAM: inactive; CHO-K1 Ca ag: inactive; CHO-K1 Ca antag: 27

Results for CN(C)CCOC1c2ccccc2CCc2ccc3ccccc3c21 (configuration not stated) ?
M1 PAM parental: inactive; M1 ag: inactive; CHRM1 antagonist: 53; CHRM1 PAM: inactive; CHO-K1 Ca ag: inactive; CHO-K1 Ca antag: inactive

How did Cc1ccc(CN2C(=O)CSc3ccc(C(=O)NCCN4CCOCC4)cc32)cc1 do in these assays?
M1 PAM parental: inactive; M1 ag: inactive; CHRM1 antagonist: inactive; CHRM1 PAM: inactive; CHO-K1 Ca ag: inactive; CHO-K1 Ca antag: inactive

Results for C/C(=N\Nc1ccc(F)cc1F)c1ccc(Br)s1 ?
M1 PAM parental: inactive; M1 ag: inactive; CHRM1 antagonist: inactive; CHRM1 PAM: inactive; CHO-K1 Ca ag: inactive; CHO-K1 Ca antag: inactive

Results for CCc1[nH]nc(C(=O)NC2CCCN(Cc3ccccc3F)C2)c1C (configuration not stated) ?
M1 PAM parental: inactive; M1 ag: inactive; CHRM1 antagonist: 40; CHRM1 PAM: inactive; CHO-K1 Ca ag: inactive; CHO-K1 Ca antag: inactive

What do the screens show for `COc1ccc2c(c1)Sc1ccccc1N2CCN(C)C`?
M1 PAM parental: inactive; M1 ag: inactive; CHRM1 antagonist: 48; CHRM1 PAM: inactive; CHO-K1 Ca ag: inactive; CHO-K1 Ca antag: inactive

How did Cc1ccc2nc(SCC(=O)Nc3oc(C)c4c(C)n[nH]c(=O)c34)[nH]c2c1 do in these assays?
M1 PAM parental: inactive; M1 ag: inactive; CHRM1 antagonist: inactive; CHRM1 PAM: inactive; CHO-K1 Ca ag: inactive; CHO-K1 Ca antag: inactive
